Test results from publication PMC4336329 (PLoS ONE, 2015).
The whole screen tested about 310,000 compounds, of which about 14,000 (4.5%) showed an effect of 50% or more. The effect is printed as a negative number. The entries come from a sample that favours strong results as a whole.

The molecules below were run against human ether-à-go-go-related gene (hERG) potassium channel (human, UniProt Q12809) (assay: primary screen, population patch clamp on CHO cells stably expressing hERG; higher = less effect of the substance).
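Also: peak tail current of the secondary pulse compared with the same well before compound.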

Chain of human ether-à-go-go-related gene (hERG) potassium channel (Q12809 whole entry, looked up): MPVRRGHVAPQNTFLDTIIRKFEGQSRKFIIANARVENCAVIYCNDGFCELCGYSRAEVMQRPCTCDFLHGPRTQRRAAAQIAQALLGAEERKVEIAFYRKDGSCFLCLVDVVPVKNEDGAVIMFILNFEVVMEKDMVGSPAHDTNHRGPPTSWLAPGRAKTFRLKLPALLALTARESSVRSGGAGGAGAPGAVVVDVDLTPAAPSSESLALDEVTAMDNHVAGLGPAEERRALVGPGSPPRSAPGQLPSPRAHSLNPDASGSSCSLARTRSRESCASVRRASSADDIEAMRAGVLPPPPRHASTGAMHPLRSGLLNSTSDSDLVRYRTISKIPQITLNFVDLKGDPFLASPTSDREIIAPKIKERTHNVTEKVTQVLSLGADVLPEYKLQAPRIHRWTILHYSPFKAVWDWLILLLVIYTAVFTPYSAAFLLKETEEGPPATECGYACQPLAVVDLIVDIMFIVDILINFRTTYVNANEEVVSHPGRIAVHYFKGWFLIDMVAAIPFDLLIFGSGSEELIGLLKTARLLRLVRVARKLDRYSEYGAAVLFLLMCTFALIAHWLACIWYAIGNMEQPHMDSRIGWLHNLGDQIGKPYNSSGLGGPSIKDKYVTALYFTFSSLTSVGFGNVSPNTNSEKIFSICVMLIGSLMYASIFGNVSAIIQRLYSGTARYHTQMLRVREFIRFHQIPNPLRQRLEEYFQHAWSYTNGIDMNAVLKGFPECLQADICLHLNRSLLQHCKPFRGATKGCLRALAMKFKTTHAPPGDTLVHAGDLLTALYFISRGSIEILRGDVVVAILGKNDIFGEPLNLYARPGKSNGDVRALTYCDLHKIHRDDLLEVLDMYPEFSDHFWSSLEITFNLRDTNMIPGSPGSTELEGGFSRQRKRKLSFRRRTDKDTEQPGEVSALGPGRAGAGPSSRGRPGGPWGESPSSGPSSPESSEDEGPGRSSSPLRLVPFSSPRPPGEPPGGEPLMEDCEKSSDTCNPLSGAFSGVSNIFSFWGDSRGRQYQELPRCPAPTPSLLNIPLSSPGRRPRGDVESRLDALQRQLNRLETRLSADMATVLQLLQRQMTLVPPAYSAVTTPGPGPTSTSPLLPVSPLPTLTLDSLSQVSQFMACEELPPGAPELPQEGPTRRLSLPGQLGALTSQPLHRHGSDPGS

SMILES | hERG current change (%, negative = inhibition) at 10uM
COc1ccc(C(=O)NC(C)CCc2ccccc2)c(OC)c1 (stereo not shown) | -26.3%
CCc1ccc2[nH]c3nc(N/N=C/c4ccc(O)cc4O)nnc3c2c1 | 3.31%
Nc1cc(C(=O)O)c(Oc2ccc(Cl)cc2Cl)cc1C(=O)O | 7.83%
O=C(CSc1nc2c(c(=O)n1-c1ccccc1)SCC2)N1CCN(c2ccccc2)CC1 | -76.5%
CSCCC(=O)N(C)CC1CCN(CCc2cccc(C(F)(F)F)c2)CC1 | -64.3%
Cc1ccc(C(CNS(=O)(=O)c2ccc([N+](=O)[O-])cc2)N2CCN(C)CC2)cc1 (stereo not shown) | -66.8%
CN(Cc1nc(-c2cccc(Cl)c2)no1)C1CCOCC1 | -22.7%
O=C(C1=COCCO1)N1CCN(C(c2ccccc2)c2ccccc2)CC1 | -7.48%
Cc1ccc(CN2CCN(/N=C/c3ccccc3)CC2)cc1 | -12.7%
COc1ccccc1CNC(=O)C1(NC(=O)Nc2ccc(C)cc2)CCCCC1 | 30.7%
C=CCc1cccc2cc(C(=O)NC)c(=O)oc12 | -5.8%
CC1=C(C(=O)OC(C)C)C(c2cccs2)N2C(=O)CCSC2=N1 (stereo not shown) | -11.5%
CCn1c(SCC(=O)Nc2nnc(C)s2)nnc1-c1ccco1 | -5.98%
COc1ccccc1C(=O)NNC(=O)c1nn(Cc2ccccc2)c(=O)c2ccccc12 | -14%
Cc1cc(C)cc(OCC(=O)O/N=C(\N)c2ccccc2Cl)c1 | -13.6%
CCc1nnc(NC(=O)CSc2nnc(-c3ccc(S(=O)(=O)N4CCCC4)cc3)n2CC)s1 | 8.86%
CC1(C)Cc2c(cnn2-c2ccc(F)cc2)C(NC(=O)CCCN2CCCCC2=O)C1 (stereo not shown) | 2.89%
COc1ccc(CNC(=S)NCc2ccc(F)cc2)cc1OC | -0.604%
CN1CCN(c2ccc(S(=O)(=O)N3CCCCC3)cc2NC(=O)Cc2c(F)cccc2Cl)CC1 | -21.8%
COCCNC(=O)c1cc(Sc2nnc(C)s2)nc2ccccc12 | -18.2%
N#Cc1ccc(Sc2ccccn2)c([N+](=O)[O-])c1 | -61.5%
COc1cc(/C=C2/C(=N)N3OC(C)=CC3=NC2=O)ccc1OC(=O)c1ccco1 | 29.8%
COc1ccc(N(C(=O)c2snc(C(N)=O)c2N)C(C(=O)NC2CCCC2)c2cccs2)cc1OC (stereo not shown) | -1.74%
Cc1cccc(C(=O)NC2CCN(CC(=O)NCc3ccccc3F)CC2)c1 | -33.2%
COc1ccc(CCNC(=O)c2cc3c(=O)n4cccc(C)c4nc3n(CC3CCCO3)c2=N)cc1 (stereo not shown) | -75.2%
CCCCNC(=O)CNC(=S)N(CCCN1CCOCC1)Cc1cccs1 | -27.4%
C[C@@H]1CC[C@H]2[C@@H](C)C(=O)O[C@@H]3O[C@@]4(C)CC[C@@H]1[C@]32OO4 | 0.204%
Cc1cccn2c(=O)c3cc(C(=O)NCCN4CCOCC4)c(=N)n(CCN4CCOCC4)c3nc12 | 18.5%

SMILES | hERG current change (%, negative = inhibition) at 10uM
Cc1cc(C)nc(SCC(=O)Nc2ccc(S(=O)(=O)N3CCCCC3)cc2)n1 | -61.3%
OC(CN1CCN(c2ccccc2F)CC1)c1ccc(F)cc1 (stereo not shown) | -19.3%
Cc1ccc2c(CN3CCC(C)CC3)cc(=O)oc2c1 | -50%
CC(=O)N1CCN(c2ccc(NC(=O)c3cccc(Cl)c3)cc2)CC1 | -7.02%
CC(SC1=Nc2ccccc2C2CC=NN12)C(=O)NC1(C#N)CCCCC1 (stereo not shown) | -19.8%
CCn1cc(C(=O)O)c(=O)c2cnc(N3CCNCC3)nc21 | -65.4%
CCCC1(C(=O)OCC)NC(c2ccc(N(C)C)cc2)C2C(=O)N(c3ccc(F)cc3)C(=O)C21 (stereo not shown) | -8.18%
C/C(=C\C(=O)OCC(=O)NCc1ccccc1)C(=O)OCC(=O)NCc1ccccc1 | 18.8%
O=C1C[C@H](NC(=O)OCc2ccccc2)CO1 | 6.32%
COc1cccc(CNC(=O)c2nnn(CC(=O)Nc3ccc(C)c(C)c3)c2N)c1 | 1.8%
CN(C)c1nnnn1-c1ccc(Cl)cc1Cl | 0.276%
CC1=C(C)CC(C(=O)Nc2nccs2)C(C(=O)O)C1 (stereo not shown) | 28.7%
Cc1ccccc1Cn1c(=O)n(CCCC(=O)NCc2ccco2)c(=O)c2ccccc21 | -15.5%
O=C(C[n+]1cccc(O)c1)NCc1ccc(Cl)cc1.[Cl-] | 24.2%
Fc1ccc(CN2CCN(c3ncccn3)CC2)cc1 | -3.32%
COc1ccc(C(=O)CSc2nnc(NC(=O)C3CC(=O)N(c4cccc(OC)c4)C3)s2)cc1 (stereo not shown) | 15.6%
COc1ccc(NC(=S)NCCN2CCOCC2)cc1 | 21.7%
CCN1CCCC1Cn1cnc2c([nH]c3cccc(Cl)c32)c1=O (stereo not shown) | -67.2%
Cc1ccc(Cc2nnc3n(-c4cccc(C)c4)nc(C(=O)c4ccccc4)n3c2=O)cc1 | -3.85%
CCc1nn(CCCC(=O)N2CCC(C)CC2)c(=O)c2cc3occc3n12 | -2.71%
COc1cccc(N2CCN(C(=O)c3cn(Cc4ccccc4)nc3-c3cccnc3)CC2)c1 | -12.9%
CSc1ncccc1C(=O)OCC(=O)NC(C)(C)C | 10.5%
O=c1c(/C=N/O)c(Nc2ccccc2)nc2ccccn12 | -13.5%
O=C(COc1ccc2ccccc2c1)N1CCN(C(=O)c2cccnc2)CC1 | -25%
CCCc1cnc(N2CCN(C(=O)c3ccc(F)cc3)CC2)nc1 | -43.1%
COc1ccc(-n2nnc3c(SCC(=O)Nc4ccccc4F)ncnc32)cc1 | 18.9%
Cn1nnc2c[n+](CC(=O)c3ccc(Cl)cc3)cc(Br)c21.[Br-] | -24.7%
